In paper PMC5540273 (PLoS ONE, 2017):

Columns and labels:
Conditions in all cases: concentration: 1 μM, replicates: in singlicate; n = 1
PIP5K1A = tested on: PIP5K1A
PIP5K1C = tested on: PIP5K1C
PIP5K2B = tested on: PIP5K2B
PIP5K2C = tested on: T1, PIP5K2C
T1 construct: gene PIP4K2C

PKAC-alpha = tested on: T2, PKAC-alpha
T2 construct: gene PRKACA

PKAC-beta = tested on: T3, PKAC-beta
T3 construct: gene PRKACB

PKMYT1 = tested on: PKMYT1
PKN1 = tested on: PKN1
PKN2 = tested on: PKN2
PLK1 = tested on: PLK1
PLK2 = tested on: PLK2
PLK3 = tested on: PLK3
PLK4 = tested on: PLK4
PRKCD = tested on: PRKCD
PRKCE = tested on: PRKCE
PRKCH = tested on: PRKCH
PRKCI = tested on: PRKCI
PRKCQ = tested on: PRKCQ
PRKD1 = tested on: PRKD1
PRKD2 = tested on: PRKD2
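Further: KINOMEscan kinase panel screen.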

SMILES	%Inh (PIP5K1A) [%]	%Inh (PIP5K1C) [%]	%Inh (PIP5K2B) [%]	%Inh (PIP5K2C) [%]	%Inh (PKAC-alpha) [%]	%Inh (PKAC-beta) [%]	%Inh (PKMYT1) [%]	%Inh (PKN1) [%]	%Inh (PKN2) [%]	%Inh (PLK1) [%]	%Inh (PLK2) [%]	%Inh (PLK3) [%]	%Inh (PLK4) [%]	%Inh (PRKCD) [%]	%Inh (PRKCE) [%]	%Inh (PRKCH) [%]	%Inh (PRKCI) [%]	%Inh (PRKCQ) [%]	%Inh (PRKD1) [%]	%Inh (PRKD2) [%]
Nc1n[nH]c2cnc(-c3ccccc3)cc12 [SB-642124]	40	0	32	18	0	0	15	0	31	0	49	43	1	17	24	38	4	45	5	4
COc1cc(Nc2nccc(N3CCC(NC(=O)c4cc5ccccc5s4)C3)n2)cc(OC)c1OC (stereo not drawn) [GSK1379760]	26	52	15	92.6	18	0	0	0	1	17	0	14	0	7	14	5	7	3	0	23
CN(C)Cc1ccc(-c2ccc3c(Nc4ccc(Oc5ccccn5)cc4)ccnc3c2)o1 [GW567148]	33	18	0	49	0	0	0	0	0	0	0	0	37	0	0	7	0	0	0	4
CC(=O)Nc1nc2cnc(Nc3cc(NC(=O)c4cccc(C5(C#N)CC5)c4Cl)ccc3C)nc2s1	8	4	46	0	0	0	0	0	0	0	4	0	0	29	0	0	0	39	0	4
Cc1occc1-c1ncc(OC[C@@H](N)Cc2c[nH]c3ccccc23)cc1-c1ccc2[nH]nc(C)c2c1.O=C(O)C(F)(F)F [GSK682037]	75	19	40	0	99.8	99.5	7	28	64	0	0	0	0	100	99.8	97.5	28	97.7	90	99.6
COc1cc(Nc2ncc3c(C)nc(-c4cc5ccccc5[nH]4)n3n2)cc(OC)c1OC [GW869516]	0	89	29	90.3	0	51	25	0	0	19	23	24	0	43	0	0	45	0	0	0
Nc1ncc(-c2cccnc2)c2scc(-c3ccc4c(c3)CCN4C(=O)Cc3ccccc3)c12 [GSK683281]	0	17	19	0	31	13	13	30	18	5	0	0	15	25	0	33	33	14	23	73
CN1CCN(Cc2cccc(-c3ccc4c(Nc5ccc(Oc6ccccc6)cc5)ccnc4c3)c2)CC1 [GW578342]	26	59	12	9	0	0	0	0	27	0	0	1	0	15	6	2	19	3	0	18
O=C(Nc1cccc(-c2nn3ccccc3c2-c2ccnc(Nc3cccc(C(F)(F)F)c3)n2)c1)c1c(F)cccc1F [GSK292658]	0	0	5	10	0	13	0	11	0	0	0	0	3	0	0	17	9	20	0	0
